Structures can show the parent of a compound that is named as a salt. ± gives the standard deviation of the averaged measurements.

One assay relates to Klebsiella pneumoniae KPC-119. In words: percent growth inhibition of drug alone vs DMSO control; higher = more growth inhibition. The conditions noted are these: antibiotic (0.125x MIC): none (0.1% DMSO); 7 µM.
Take `CCn1cc(C(=O)O)c(=O)c2cc(F)c(N3CCNCC3)nc21` [Enoxacin]: the “percent growth inhibition of drug alone” value is 1.76 ± 1.6%.
Same read-out and setting: to `CS(=O)(=O)c1ccc([C@@H](O)[C@@H](CF)NC(=O)C(Cl)Cl)cc1` [Florfenicol] belongs 32.2 ± 2%; to `CO/N=C(\C(=O)N[C@@H]1C(=O)N2C(C(=O)O)=C(C[N+]3(C)CCCC3)CS[C@H]12)c1csc(N)n1` [Cefepime hydrochloride], 3.95 ± 2.2%.
The same measure, in the same setting: to `COc1cccc2c1C(=O)c1c(O)c3c(c(O)c1C2=O)C[C@@](O)(C(C)=O)C[C@@H]3O[C@H]1C[C@H](N)[C@H](O)[C@H](C)O1` [Daunorubicin hydrochloride] belongs 5 ± 0.63%; to `C[C@H]1c2cccc(O)c2C(=O)C2=C(O)[C@]3(O)C(=O)C(C(N)=O)=C(O)[C@@H](N(C)C)[C@@H]3[C@@H](O)[C@@H]21` [Doxycycline hydrochloride], 15.8 ± 3%; to `O=C1NCN(c2ccccc2)C12CCN(CCCC(c1ccc(F)cc1)c1ccc(F)cc1)CC2` [Fluspirilen], -0.668 ± 2.3%.
Still for that read-out and setting: in the case of `CN(C)CCCN1c2ccccc2Sc2ccc(Cl)cc21` [Chlorpromazine hydrochloride] it was -3.83 ± 2.6%; in that of `C=CC1=C(C(=O)O)N2C(=O)[C@@H](NC(=O)/C(=N\OCC(=O)O)c3csc(N)n3)[C@H]2SC1` [Cefixime], 9.48 ± 2.4%.
On to `Nc1nc(/C(=C/CC(=O)O)C(=O)N[C@@H]2C(=O)N3C(C(=O)O)=CCS[C@H]23)cs1` [Ceftibuten], for which the “percent growth inhibition of drug alone” value is 38.6 ± 4.3%.
The same measure, in the same setting: in the case of `CCCCCCCCNC(C)C(O)c1ccc(SC(C)C)cc1` (configuration not stated) [Suloctidil] it was -1.6 ± 0.96%; in that of `COC(=O)N/N=C/c1c[n+]([O-])c2ccccc2[n+]1[O-]` [Carbadox], 1.29 ± 2%.
Still for that read-out and setting: to `NCC[C@H](O)C(=O)N[C@@H]1C[C@H](N)[C@@H](O[C@H]2O[C@H](CN)[C@@H](O)[C@H](O)[C@H]2O)[C@H](O)[C@H]1O[C@H]1O[C@H](CO)[C@@H](O)[C@H](N)[C@H]1O` [Amikacin hydrate] belongs 3.37 ± 0.38%; to `CC1COc2c(N3CCN(C)CC3)c(F)cc3c(=O)c(C(=O)O)cn1c23` (configuration not stated) [Ofloxacin], 47.1 ± 5%; to `Oc1c(I)cc(Cl)c2cccnc12` [Clioquinol], 12.1 ± 5%.

The assay is the same for the next values; noted with them: antibiotic (0.125x MIC): none (0.1% DMSO); 20 µM.
Turning to `CCn1cc(C(=O)O)c(=O)c2cc(F)c(N3CCNCC3)nc21` [Enoxacin], the “percent growth inhibition of drug alone” value worked out at 25.2 ± 4%.
Still for that read-out and setting: in the case of `CS(=O)(=O)c1ccc([C@@H](O)[C@@H](CF)NC(=O)C(Cl)Cl)cc1` [Florfenicol] it was 96.46 ± 0.59%.
On the same count and under the same terms, to `COc1cccc2c1C(=O)c1c(O)c3c(c(O)c1C2=O)C[C@@](O)(C(C)=O)C[C@@H]3O[C@H]1C[C@H](N)[C@H](O)[C@H](C)O1` [Daunorubicin hydrochloride] belongs 5.26 ± 2.2%.
For `C[C@H]1c2cccc(O)c2C(=O)C2=C(O)[C@]3(O)C(=O)C(C(N)=O)=C(O)[C@@H](N(C)C)[C@@H]3[C@@H](O)[C@@H]21` [Doxycycline hydrochloride], the “percent growth inhibition of drug alone” value was determined as 35.7 ± 5.2%.
As for `O=C1NCN(c2ccccc2)C12CCN(CCCC(c1ccc(F)cc1)c1ccc(F)cc1)CC2` [Fluspirilen], the “percent growth inhibition of drug alone” value was -1.04 ± 3.2%.
Turning to `CN(C)CCCN1c2ccccc2Sc2ccc(Cl)cc21` [Chlorpromazine hydrochloride], the “percent growth inhibition of drug alone” value is -3.58 ± 1.3%.
Turning to `C=CC1=C(C(=O)O)N2C(=O)[C@@H](NC(=O)/C(=N\OCC(=O)O)c3csc(N)n3)[C@H]2SC1` [Cefixime], the “percent growth inhibition of drug alone” value turned out to be 44.3 ± 4.2%.
`CCCCC(CC)CNC(=N)NC(=N)NCCCCCCNC(=N)NC(=N)NCC(CC)CCCC` (configuration not stated) [Alexidine dihydrochloride]: the “percent growth inhibition of drug alone” value was found to be 99.76 ± 0.25%.
As for `CCCCCCCCNC(C)C(O)c1ccc(SC(C)C)cc1` (configuration not stated) [Suloctidil], the “percent growth inhibition of drug alone” value was -1.21 ± 1.4%.
With `COC(=O)N/N=C/c1c[n+]([O-])c2ccccc2[n+]1[O-]` [Carbadox], the “percent growth inhibition of drug alone” value came to 11 ± 1.9%.
Take `NCC[C@H](O)C(=O)N[C@@H]1C[C@H](N)[C@@H](O[C@H]2O[C@H](CN)[C@@H](O)[C@H](O)[C@H]2O)[C@H](O)[C@H]1O[C@H]1O[C@H](CO)[C@@H](O)[C@H](N)[C@H]1O` [Amikacin hydrate]: the “percent growth inhibition of drug alone” value came to 39.8 ± 0.7%.
The same measure, in the same setting: in the case of `CC1COc2c(N3CCN(C)CC3)c(F)cc3c(=O)c(C(=O)O)cn1c23` (configuration not stated) [Ofloxacin] it was 97.47 ± 0.25%; in that of `Oc1c(I)cc(Cl)c2cccnc12` [Clioquinol], 44.53 ± 0.32%.

Source of the values: the supplement of paper PMC6658780.
